Test [1] concerns the target Progesterone receptor (Homo sapiens) (UniProt P06401). The experiment in a line: qHTS assay to identify small molecule antagonists of the progesterone receptor (PR) signaling pathway (AID 1346795; active = well fitted inhibition curve with a large enough effect in the signal ratio in the repeat runs, not every such curve was filed as active; the % refers to the signal ratio; note: potency is the fitted concentration of half-maximal effect). An outline of the steps: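 Read-out is fluorescence from the LiveBLAzer B/G FRET substrate, cleaved by a UAS-controlled beta-lactamase in PR-UAS-bla HEK293T cells after 16 hr exposure to compound plus 1 nM promegestone (final), followed by 2 hr at room temperature.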

Test [2] is described as follows: qHTS assay to identify small molecule antagonists of the progesterone receptor (PR) signaling pathway - cell viability counter screen (AID 1346798).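 For activity change, negative = cytotoxicity: HEK293T PR-UAS-bla cells stimulated with the agonist R5020; series mostly up to about 92 µM.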 Note: nearly all actives have a fitted effect of over 50% in size. Note: potency is the fitted concentration of half-maximal effect. An outline of the steps:
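HEK293T PR-UAS-bla, 2% charcoal-stripped FBS; 4 hr pre-plate; cpd + R5020, 16 h 37C; LiveBLAzer read first; then CellTiter-Glo 30 min RT, luminescence.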

Test [3] can be described thus: qHTS assay to identify small molecule agonists of the progesterone receptor (PR) signaling pathway - cell viability counter screen (AID 1346799; calls by dose curve; note: nearly all actives have a fitted effect of over 45% in size; note: potency is the fitted concentration of half-maximal effect). An outline of the steps: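 Luminescence from CellTiter-Glo, added after the beta-lactamase FRET read in the same wells, gave cytotoxicity in PR-UAS-bla HEK293T cells treated with compounds for 16 hr at 37C.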
Test [4] is described as follows: qHTS assay to identify small molecule agonists of the TGF-beta/Smad signaling pathway - cell viability counter screen (AID 1346829). For activity change, negative = cytotoxicity: top concentration of the series differs between compounds. Note: nearly all actives have a fitted effect of over 45% in size. Note: potency is the fitted concentration of half-maximal effect. An outline of the steps:
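Same-well cytotoxicity: CellTiter-Glo added after the 2 hr room-temperature beta-lactamase substrate step, luminescence measured 30 min later; cells had 5 hr of compound at 37 C.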

Test [5] is described as follows: qHTS assay to identify small molecule agonists of the TGF-beta/Smad signaling pathway (AID 1346859; active = well fitted activation curve with a large enough effect in the signal ratio in the repeat runs, not every such curve was filed as active; the % refers to the signal ratio; note: series mostly up to about 77 µM). An outline of the steps:
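SBE-bla HEK 293T, 4,000 cells/well, plated o/n; cpd in DMSO, 5 hr, 37 C/5% CO2; B/G FRET substrate 2 hr RT; ex 405, em 460/530 nm.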

Test [6] addresses Thyrotropin-releasing hormone receptor (Homo sapiens) (UniProt P34981). Description: qHTS assay to identify small molecule antagonists of the thyrotropin-releasing hormone receptor (TRHR) signaling pathway (AID 1346877; active = well fitted inhibition curve with a large enough effect in the repeat runs, not every such curve was filed as active; note: series mostly up to about 51 µM). An outline of the steps: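 Kinetic fluorescence (3 min, 1 s resolution) following stimulation with TRH at 1 nM final; HEK293 cells bearing human TRHR; 5 min compound preincubation at RT; concentration-response over 15 points, triplicates.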

Test [7] has the same target. The experiment in a line: qHTS assay to identify small molecule agonists of the thyrotropin-releasing hormone receptor (TRHR) signaling pathway (AID 1346891; calls by dose curve; note: series mostly up to about 58 µM). An outline of the steps:
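Intracellular calcium rise, read as fluorescence every second for 3 min, served as the agonist signal in dye-loaded HEK293 cells expressing TRHR; each compound ran at 15 concentrations in triplicate.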

Test [8] can be described thus: Human pregnane X receptor (PXR) small molecule agonists, qHTS cell viability counter screen (AID 1346977). Note: nearly all actives have a fitted effect of over 50% in size. Note: potency is the fitted concentration of half-maximal effect. An outline of the steps:
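PXR-Luc HepG2, 2,000 cells/well, 5% charcoal-stripped FBS; 5hr settle; cpd 24hr, 37C/5% CO2; CellTiter-Fluor at 23hr, read 1hr later (fluorescence).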

A short description of test [9]: Caspase-3/7 induction in HepG2 cells by small molecules, qHTS assay (AID 1346978). Note: nearly all actives have a fitted effect of over 15% in size. Note: potency is the fitted concentration of half-maximal effect. An outline of the steps:
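Wild-type HepG2 cells (2,000/well) were settled 5 h at 37 C, 5% CO2, then exposed to compounds in DMSO for 17 h. Caspase-3/7 activity was read by luminescence 30 min after adding Caspase-Glo 3/7 reagent at room temperature.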

Test [10] in a line: qHTS assay to identify small molecule antagonists of the TGF-beta/Smad signaling pathway - cell viability counter screen (AID 1346824). Note: nearly all actives have a fitted effect of over 50% in size. Note: potency is the fitted concentration of half-maximal effect. An outline of the steps:
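SBE-bla HEK 293T cells were plated overnight at 37 C, then given compounds in DMSO plus TGF-beta1 (added as 0.25 ng/mL solution) for 5 hr. After the bla read, CellTiter-Glo was added to the same wells and luminescence read after 30 min at room temperature.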

Several values for one entry are separate records, joined by “and”; a condition that tells them apart may be missing. Equal values may be shown once. Unmarked numbers belong to inactive results. Records with an inconclusive call do not appear. Activity calls are given as the source filed them. Unless noted, calls come from the whole dose curve; as a rule, active = well fitted curve in the direction sought with a large enough effect in the repeat runs; inconclusive = weak or mixed curves; inactive = no such curve, though single readings can be large; an effect the other way counts as inactive or inconclusive.
% is set by controls: 0 for no effect and ±100 for the full control effect.

Sequence of Progesterone receptor (Homo sapiens) (P06401 whole entry, looked up): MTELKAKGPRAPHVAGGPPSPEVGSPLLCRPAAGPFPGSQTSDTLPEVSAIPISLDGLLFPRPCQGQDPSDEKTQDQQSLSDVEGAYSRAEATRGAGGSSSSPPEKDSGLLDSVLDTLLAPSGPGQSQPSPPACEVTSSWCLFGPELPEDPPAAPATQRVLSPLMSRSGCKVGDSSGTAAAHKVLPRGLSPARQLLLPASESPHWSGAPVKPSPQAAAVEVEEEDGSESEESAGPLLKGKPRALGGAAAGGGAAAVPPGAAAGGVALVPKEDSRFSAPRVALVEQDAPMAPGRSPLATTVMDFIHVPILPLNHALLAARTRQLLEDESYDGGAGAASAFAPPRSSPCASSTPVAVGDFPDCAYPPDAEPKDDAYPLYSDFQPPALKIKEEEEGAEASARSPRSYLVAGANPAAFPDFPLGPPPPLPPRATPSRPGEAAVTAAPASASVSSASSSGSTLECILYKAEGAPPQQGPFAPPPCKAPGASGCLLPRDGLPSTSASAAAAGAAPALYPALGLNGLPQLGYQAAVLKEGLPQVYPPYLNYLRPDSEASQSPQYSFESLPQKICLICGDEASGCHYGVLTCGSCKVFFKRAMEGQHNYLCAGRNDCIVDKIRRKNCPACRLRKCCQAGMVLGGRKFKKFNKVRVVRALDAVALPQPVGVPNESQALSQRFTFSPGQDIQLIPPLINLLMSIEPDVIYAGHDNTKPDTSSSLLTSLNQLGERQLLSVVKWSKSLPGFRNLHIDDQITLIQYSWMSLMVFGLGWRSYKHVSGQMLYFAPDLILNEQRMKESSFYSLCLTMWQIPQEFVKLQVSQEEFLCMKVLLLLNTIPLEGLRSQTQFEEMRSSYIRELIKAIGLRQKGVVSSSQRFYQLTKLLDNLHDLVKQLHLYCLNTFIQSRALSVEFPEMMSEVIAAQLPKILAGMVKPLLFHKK
Sequence of Thyrotropin-releasing hormone receptor (Homo sapiens) (P34981 whole entry, looked up): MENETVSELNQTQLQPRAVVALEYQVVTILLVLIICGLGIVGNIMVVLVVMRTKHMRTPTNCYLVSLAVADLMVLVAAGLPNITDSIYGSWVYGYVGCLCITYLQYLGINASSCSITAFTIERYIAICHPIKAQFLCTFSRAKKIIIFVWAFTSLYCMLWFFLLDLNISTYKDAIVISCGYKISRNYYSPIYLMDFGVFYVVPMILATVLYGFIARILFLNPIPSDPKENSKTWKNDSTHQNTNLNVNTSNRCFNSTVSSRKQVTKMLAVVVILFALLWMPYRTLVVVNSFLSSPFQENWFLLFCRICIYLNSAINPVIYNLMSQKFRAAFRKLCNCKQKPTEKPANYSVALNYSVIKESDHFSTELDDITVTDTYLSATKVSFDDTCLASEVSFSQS

As for `CCCCCCCCCCCCCCCS(=O)(=O)Oc1ccccc1`, the Potency result in test [1], in test [2], in [3], in test [4], in test [5] and in [6] was “inactive” in each case. Moreover, the Potency entry in test [7], in [8] and in test [9] was “inactive” throughout.

Take `C[C@H](CCC(=O)O)[C@H]1CC[C@H]2[C@@H]3CC[C@@H]4C[C@H](O)CC[C@]4(C)[C@H]3CC[C@]12C`: the Potency in test [1] was 19.3 µM (active) and 48.6 µM (active); in test [2], 24.2 µM (active) and 61.1 µM (active); in test [3] it was 30.5 µM (active) and 38.6 µM (active). In addition, the Potency result in test [4] and in test [8] was “inactive” throughout.

Turning to `CCc1cc(SCc2sc(-c3ccc(C(F)(F)F)cc3)nc2CN2CCN(c3ccc(OC)cc3)CC2)ccc1OCC(=O)O`, the Potency in test [1] was 24.3 µM (active); in test [2] it was 4.86 µM (active); in test [3] it was 6.11 µM (active); in [8], 54.5 µM (active). Also, the Potency result in [10] and in test [6] was “inactive” throughout.

As to `O=S1(=O)CC(Cl)(Cl)C(Cl)(Cl)C1`, the Potency is 6.86 µM (active) in test [1], 13.7 µM (active) in test [2], 12.2 µM (active) in test [3] and 2.73 µM (active) in test [8]. For the same compound, the Potency result in test [6], in test [7] and in test [9] was “inactive” throughout.

Regarding `O=C(Oc1ccccc1)c1ccccc1C(=O)Oc1ccccc1`, in [1], the Potency is 24.3 µM (active). Further, the Potency entry in [2], in [10], in [4], in [6], in test [7] and in test [8] was “inactive” each time. In addition, the Potency entry in [9] was “inactive”.

In the case of `Nc1ccc(N)c2ccccc12`, the Potency in test [1] is 54.4 µM (active); in [8], 24.3 µM (active). Moreover, the Potency result in [3], in test [6] and in test [7] was “inactive” each time.

Regarding `CC(=O)N1CCN(c2ccc(OC[C@H]3CO[C@](Cn4ccnc4)(c4ccc(Cl)cc4Cl)O3)cc2)CC1`, the Potency in test [1] is 13.7 µM (active); in [3], 30.6 µM (active); in [8], 27.3 µM (active); in test [9], 68.6 µM (active). Further, in [5], the Potency entry was “inactive”.

As for `CC[C@H](c1ccc(O)cc1)[C@@H](CC)c1ccc(O)cc1`, the Potency in test [1] is 7.7 µM (active) and 7.5 µM (active). The Potency entry in [10], in [4], in test [5], in [8] and in test [9] was “inactive” throughout.

As to `Cc1cc(O)c(Cl)c(C)c1Cl`, the Potency result in test [1], in test [3], in test [10], in test [4], in test [5] and in test [6] was “inactive” each time. In addition, the Potency result in [7], in test [8] and in test [9] was “inactive” in each case.

`O=C(N/N=C/c1ccccc1O)c1ccncc1`: the Potency in [1] is 10.6 µM (active). In addition, the Potency result in test [10], in [4], in [5], in test [6], in test [7] and in test [8] was “inactive” in each case. The Potency result in test [9] was “inactive”.

Regarding `Cc1onc(-c2ccccc2Cl)c1C(=O)N[C@@H]1C(=O)N2[C@@H]1SC(C)(C)[C@@H]2C(=O)O`, the Potency result in test [1], in test [3], in test [10], in [4], in test [5] and in [9] was “inactive” throughout.

With `O=C(c1ccc(O)cc1O)c1ccc(O)cc1O`, in test [1], the Potency was 10.9 µM (active). Further, the Potency entry in test [3], in test [10], in test [4], in test [5], in test [6] and in test [7] was “inactive” in each case. Besides, the Potency result in test [8] and in [9] was “inactive” in each case.

As to `CC(C)c1ccc2c(c1)CC[C@H]1[C@](C)(CN)CCC[C@]21C`, the Potency result in test [1] and in test [10] was “inactive” throughout.

Take `COC(=O)C1=C(C)NC(C)=C(C(=O)OCC(C)C)C1c1ccccc1[N+](=O)[O-]` (stereo unspecified): the Potency in [1] is 10.6 µM (active); in test [8], 61.1 µM (active). The Potency result in [10], in test [4], in [5], in [6], in test [7] and in test [9] was “inactive” throughout.

Regarding `CC(NN)c1ccccc1` (stereo unspecified), the activity change, negative = inhibition in test [1] is -2.01% [at 18.9 µM]. Further, the figures for the activity change, negative = cytotoxicity in [3], in test [4] and in [8] were -7.08% [at 19 µM], -16.9% [at 15.8 µM] and 0.166% [at 19 µM], respectively. For the same compound, the activation in test [5] was 1.03% [at 15.8 µM]. Besides, in test [9], the caspase activation was -0.345% [at 19 µM].

In the case of `Oc1ccc(Cl)cc1Sc1cc(Cl)ccc1O`, the Potency was 7.68 µM (active) and 9.44 µM (active) in [1]; 15.3 µM (active) in [8]. Moreover, the Potency entry in test [3], in test [10], in [4], in test [5] and in test [9] was “inactive” each time.

`CCCCCCOC(=O)c1ccc(O)cc1`: the Potency in test [1] was 38.6 µM (active) and 21.7 µM (active). The Potency result in test [3], in test [4], in test [5], in test [6], in test [7] and in test [8] was “inactive” throughout. Further, the Potency result in [9] is “inactive”.

For `O=C1CCCc2c1cc1ccc3cccc4ccc2c1c34`, the Potency in test [1] was 3.48 µM (active). Further, the Potency entry in test [10], in [4], in test [6], in test [7], in test [8] and in test [9] was “inactive” in each case.

For the compound `O=CC=C(c1ccccc1)c1ccccc1`, in [1], the Potency is 27.5 µM (active). Also, the Potency result in [10], in test [4], in test [5], in test [6], in [7] and in test [9] was “inactive” throughout.

Turning to `CCC(C)Nc1ccc(NC(C)CC)cc1` (stereo unspecified), the Potency in test [1] is 55.5 µM (active); in test [10] it was 25 µM (active); in [4] it was 39.7 µM (active); in [8], 12.4 µM (active). Moreover, the Potency result in test [6], in test [7] and in [9] was “inactive” throughout.

Turning to `COc1cc(/C=C/C(=O)O[C@H]2CC[C@]34C[C@]35CC[C@]3(C)[C@@H]([C@H](C)CCC=C(C)C)CC[C@@]3(C)[C@@H]5CC[C@H]4C2(C)C)ccc1O`, the Potency entry in test [1], in test [3], in [10], in [4], in test [5] and in test [6] was “inactive” each time. Besides, the Potency entry in test [7] and in test [8] was “inactive” each time. The Potency in test [9] was 15 µM (active).

`Cc1onc(-c2c(Cl)cccc2Cl)c1C(=O)N[C@@H]1C(=O)N2[C@@H]1SC(C)(C)[C@@H]2C(=O)O`: the Potency entry in [1], in test [3], in [10], in test [4], in [5] and in test [6] was “inactive” each time. Further, the Potency result in test [7], in test [8] and in test [9] was “inactive” in each case.

On to `NC(=O)CC[C@@H]1NC(=O)[C@H](Cc2ccccc2)NC(=O)[C@H](Cc2ccc(O)cc2)NC(=O)CCSSC[C@@H](C(=O)N2CCC[C@H]2C(=O)N[C@@H](CCCN=C(N)N)C(=O)NCC(N)=O)NC(=O)[C@H](CC(N)=O)NC1=O`, for which the Potency result in test [1], in [3], in [10], in test [4], in test [8] and in test [9] was “inactive” throughout.

Regarding `CCC1=C[C@@H]2CN(C1)Cc1c([nH]c3ccccc13)[C@@](C(=O)OC)(c1cc3c(cc1OC)N(C)[C@H]1[C@@](O)(C(=O)OC)[C@H](OC(C)=O)[C@]4(CC)C=CCN5CC[C@]31[C@@H]54)C2`, the values for the Potency in [1] and in [8] were 0.944 µM (active) and 13.3 µM (active), respectively. Besides, the Potency result in test [10], in test [4], in test [5], in test [6], in [7] and in test [9] was “inactive” in each case.

On to `CC(=O)SC[C@@H](Cc1ccccc1)C(=O)NCC(=O)OCc1ccccc1`, for which the Potency entry in [1], in test [3], in [10], in test [4], in test [5] and in test [8] was “inactive” each time. The Potency entry in test [9] is “inactive”.

`CCC1OCC(COc2ccc(Oc3ccccc3)cc2)O1` (stereo unspecified): the Potency in test [1] is 54.5 µM (active). Besides, the Potency entry in [10], in [4], in test [5], in [6], in test [7] and in test [9] was “inactive” throughout.

(Values after PubChem BioAssay (Tox21).)
